# Values joined by “and” are separate entries in the source; they are usually repeats but may differ in a detail not shown here. Equal entries are not always repeated. Inconclusive results are not listed. Entries that show only a call come without a potency. A structure can be active in one record and inactive in another. Active and inactive are the calls of the source. Calls follow the shape of the dose curve; as a rule, active = well fitted curve in the direction sought with a large enough effect in the repeat runs; inconclusive = weak or mixed curves; inactive = no such curve, though single readings can be large; an effect the other way counts as inactive or inconclusive.
# Tests used:
# [1] = qHTS assay to identify small molecule antagonists of the glucocorticoid receptor (GR) signaling pathway - cell viability counter screen (AID 720693); also: nearly all actives have a fitted effect of over 55% in size
# [2] = qHTS assay for identifying genotoxic compounds that show differential cytotoxicity against isogenic chicken DT40 cell lines with known DNA damage response pathways - wild type cell line (AID 743012); also: nearly all actives have a fitted effect of over 60% in size; also: potency is read from the fitted curve at half-maximal effect
# Method in brief: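 Cells (DT40 wild type, 300/well) are treated with DMSO-dissolved compounds after a ~0.5 h pre-incubation and kept 40 h at 37 C/5% CO2. Viability is then measured by CellTiter-Glo luminescence following 30 min at room temperature.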
# [3] = qHTS assay for identifying genotoxic compounds that show differential cytotoxicity against isogenic chicken DT40 cell lines with known DNA damage response pathways - Rev3 mutant cell line (AID 743014); also: nearly all actives have a fitted effect of over 55% in size; also: potency is read from the fitted curve at half-maximal effect
# [4] = qHTS assay for identifying genotoxic compounds that show differential cytotoxicity against isogenic chicken DT40 cell lines with known DNA damage response pathways - Rad54/Ku70 mutant cell line (AID 743015); also: nearly all actives have a fitted effect of over 60% in size; also: potency is read from the fitted curve at half-maximal effect
# [5] = qHTS assay to identify small molecule antagonists of the androgen receptor (AR) signaling pathway - cell viability counter screen (AID 743033; also: nearly all actives have a fitted effect of over 45% in size)
# [6] = qHTS assay to identify small molecule antagonists of the androgen receptor (AR) signaling pathway using the MDA cell line - cell viability counter screen (AID 743041; also: nearly all actives have a fitted effect of over 45% in size)
# Method in brief: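 MDA-kb2 AR-luc cells (MMTV-luciferase, AR/GR responsive) treated with compounds plus R1881 agonist for 16 h at 37C. CellTiter-Fluor added at 15.5 h; fluorescence read after 30 min in the same wells.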
SMILES,Potency [1],Potency [2],Potency [3],Potency [4],outcome [5],outcome [6]
COP(=S)(OC)SCN1C(=O)c2ccccc2C1=O,inactive,48.6 µM (active),61.6 µM (active),inactive,inactive,inactive
Nc1nc(N)nc(NC2CC2)n1,inactive,inactive,inactive,inactive and 61.1 µM (active),inactive,inactive
Cc1ccc(N)cc1,inactive,inactive,inactive,inactive,inactive,inactive
Oc1c(Br)cc(Br)cc1Br,inactive,inactive,inactive,inactive,inactive,inactive
CNCC(O)c1ccc(O)cc1 (centres undefined),inactive,inactive,inactive,inactive,inactive,inactive
OCC(O)CCl (centres undefined),inactive,inactive,inactive,inactive,inactive,inactive
Cc1cc(O)ccc1Cl,inactive,inactive,inactive,inactive,inactive,inactive
CNc1cnn(-c2cccc(C(F)(F)F)c2)c(=O)c1Cl,inactive,inactive,inactive and 61.1 µM (active),inactive,inactive,inactive
Cc1ccc(N=C=O)cc1N=C=O,inactive,inactive,inactive,62.7 µM (active) and inactive,inactive,inactive
CC[N+](=O)[O-],inactive,inactive,inactive,inactive,inactive,inactive
ClCCOCCCl,inactive,inactive,inactive,inactive,inactive,inactive
Oc1ccc(Cl)cc1,inactive,inactive,inactive,inactive,inactive,inactive
CCCCC(CC)C(=O)Cl (centres undefined),inactive,inactive,inactive,inactive,inactive,inactive
Sc1ccccc1,inactive,inactive,inactive,inactive,inactive,inactive
Nc1ccc(N)cc1,inactive,54.7 µM (active),19.4 µM (active) and 54.5 µM (active),26.6 µM (active) and 21.8 µM (active),inactive,inactive
Cc1cccc(C)c1NC(=O)CN1CCCC1=O,inactive,inactive,inactive,inactive,inactive,inactive
C=CCN=C=S,inactive,inactive,62.5 µM (active),inactive,inactive,inactive
Clc1cnc(Oc2ccc(Oc3ncc(Cl)cc3Cl)cc2)c(Cl)c1,inactive,inactive,inactive,inactive and 30.6 µM (active),inactive,inactive
COc1nc(NC(C)C)nc(NC(C)C)n1,inactive,inactive,inactive,inactive,inactive,inactive
C=CC#N,inactive,inactive,inactive,inactive,inactive,inactive
CCNc1nc(Cl)nc(NC(C)C)n1,inactive,inactive,inactive,inactive,inactive,inactive
O=C/C=C/c1ccccc1,inactive,inactive,inactive,inactive,inactive,inactive
Cc1cccc(C)c1N,inactive,inactive,inactive,inactive,inactive,inactive
CN(C)NC(=O)CCC(=O)O,inactive,,,,inactive,inactive
OC[C@@H](O)[C@H]1O[C@@H]2O[C@H](C(Cl)(Cl)Cl)O[C@@H]2[C@H]1O,inactive,inactive,inactive,inactive,inactive,inactive

SMILES,Potency [1],Potency [2],Potency [3],Potency [4],outcome [5],outcome [6]
CN(C)C(=O)Cl,inactive,inactive,inactive,inactive,inactive,inactive
CN(C)C(=O)Nc1cccc(C(F)(F)F)c1,inactive,inactive,inactive,inactive,inactive,inactive
Cc1cc(Cl)ccc1OC(C)C(=O)O (centres undefined),inactive,inactive,inactive,inactive,inactive,inactive
C=CC(=O)OCC(CC)CCCC (centres undefined),inactive,,,,inactive,inactive
CCOP(=S)(OCC)Oc1cc(C)nc(C(C)C)n1,,inactive,inactive,inactive and 30.6 µM (active),inactive,inactive
Cc1ccccc1N,inactive,inactive,inactive,inactive,inactive,inactive
COc1cc(-c2ccc(N)c(OC)c2)ccc1N,inactive,68.6 µM (active) and 16.4 µM (active),14.7 µM (active),,inactive,inactive
O=[N+]([O-])c1ccc(Cl)c(Cl)c1,inactive,inactive,inactive,inactive,inactive,inactive
O=C(O)C(Br)Br,inactive,inactive,inactive,inactive,inactive,inactive
[N-]=[N+]=CC(=O)OC[C@H](N)C(=O)O,inactive,inactive,inactive,inactive,inactive,inactive
CC(=O)C1CCOC1=O (centres undefined),inactive,inactive,,inactive,inactive,inactive
O=C(O)Cc1ccccc1,inactive,inactive,inactive,inactive,inactive,inactive
CCOP(=S)(OCC)Oc1ccc([N+](=O)[O-])cc1,inactive,inactive,inactive,inactive,inactive,inactive
NNc1ccccc1,inactive,inactive,inactive and 60.4 µM (active),inactive and 48 µM (active),inactive,inactive
C/C=C/c1ccc2c(c1)OCO2,inactive,inactive,inactive,inactive,inactive,inactive
CN1C(=O)CCS(=O)(=O)C1c1ccc(Cl)cc1 (centres undefined),inactive,inactive,inactive,inactive,inactive,inactive
N#CN=C(N)N,inactive,inactive,inactive,inactive,inactive,inactive
CCCCCCCCCCCCCCCCCC(=O)O,inactive,inactive,60.7 µM (active) and inactive,inactive,inactive,inactive
O=C(O)CCCc1ccc(N(CCCl)CCCl)cc1,inactive,21.1 µM (active) and 770 nM (active),1.88 µM (active) and 2.18 µM (active) and 43.3 nM (active),3.86 µM (active),inactive,inactive
O=C(O)c1cc(Oc2ccc(C(F)(F)F)cc2Cl)ccc1[N+](=O)[O-],inactive,inactive,inactive,inactive,inactive,inactive
C[C@H]1C(=O)O[C@@H]2CCN3CC=C(COC(=O)[C@](C)(O)[C@]1(C)O)[C@H]23,inactive,inactive,inactive and 15.4 µM (active),inactive and 38.6 µM (active),inactive,inactive
CCCOC(=O)c1ccccc1C(=O)OCCC,inactive,inactive,,inactive,inactive,inactive
CSc1nnc(C(C)(C)C)c(=O)n1N,inactive,inactive,inactive,inactive,inactive,inactive
N#Cc1cccc(C#N)c1,inactive,inactive,inactive,inactive,inactive,inactive
CNC(=O)Oc1cccc2ccccc12,inactive,,inactive,inactive,inactive,inactive

# From PubChem BioAssay (Tox21)
